Screens from PubChem.
Pf apPOL block – Pf-apPOL inhibitors, biochemical, fluorescence. Plasmodium falciparum apicoplast DNA polymerase (apPOL). inhibition, % at 10 µM. Recombinant Pf-apPOL, molecular beacon fluorescence, 1.5 h. actives 0.25% (n = 210,000)
mHTT-CaM PPI inh – mutant huntingtin-calmodulin interaction inhibitors – biochemical, AlphaScreen, primary screen | AlphaScreen His-mHTT/GST-CaM binding, luminescence | actives 3.6% (n = 190,000) | P42858 | inhibition, % at 15 µM;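 also: 0% = both proteins with DMSO and 100% = one protein alone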
The depositor's hits bear a star; . = no result shown. An excerpt weighted towards active compounds, which were near 3.6% of everything screened. Rule as the data show it: active = inhibition above about 50%; inactive = the rest.

SMILES	Pf apPOL block	mHTT-CaM PPI inh
CCCCN(CCCNC(=O)C1CC(=O)N(CCc2ccccc2)C1)c1ccccc1 (configuration not stated)	2	80*
COc1ccc(OCc2noc(CNC(=O)c3ccc(S(=O)(=O)N(C)C)cc3)n2)cc1	-6	-8
O=[N+]([O-])c1cc(C=Nc2c(-c3ccco3)nc3ccccn23)ccc1Br	-1	18
Cc1c(C(=O)N2CCN(c3ccccn3)CC2)cccc1[N+](=O)[O-]	-2	2
CC(C)n1cc2cc(C(=O)NCc3ccc(N4CCOCC4)cc3)sc2c1	4	33
O=C(NCCc1ccc(Cl)cc1)c1cc(-c2cccnc2)nc2ccccc12	-7	58*
Cc1ccc(OCC(=O)Nc2ccc(N3CCCC3)cc2)cc1C	4	99*
O=C1OC2(CCCCC2)OC(=O)C1=CNc1ccccc1Cl	1	-6
Fc1ccc2c(c1)Sc1ccccc1N2	-10	74*
O=C(Cc1ccc(Cl)cc1)NCc1cccnc1	10	-2
CCCOc1nccnc1N1CCC(NC(=O)Cc2ccsc2)C1 (configuration not stated)	0	7
O=C(NCc1cccs1)c1cc2nc(-c3ccccc3)cc(C(F)(F)F)n2n1	-4	-2
O=[N+]([O-])c1cccc2ccc(Nc3ccccn3)nc12	3	14
CCCCC1CCC(C(=O)Nc2c3c(nn2-c2ccc(OC)cc2)CS(=O)(=O)C3)CC1 (configuration not stated)	1	58*
O=c1nc2s/c(=C\c3cccc(F)c3)c(=O)n2nc1-c1ccccc1	-4	3
CC1=NN(c2ccccc2)C(=O)/C1=C/N1CCCCC1	-2	2
Cc1[nH]c2ccccc2c1C(=O)CN1CCCC1	0	59*
O=C(Cn1cnc([N+](=O)[O-])c1)Nc1cc(Oc2cccnc2)cc([N+](=O)[O-])c1	2	7
COc1cccc(N2CCN(C(=O)c3sc4cccc(F)c4c3OC)CC2)c1	1	26
CC(C)CC(NC(=O)C(C)Nc1c2ccccc2nc2ccccc12)C(=O)O (configuration not stated)	-2	65*
COc1ccc(CN2CCc3nc(Nc4ccc5c(c4)OCCO5)ncc3C2)cc1OC	1	37
COc1cccc(CNC(=O)N2CCC(n3c(-c4ccco4)nc4cccnc43)C2)c1 (configuration not stated)	-3	26
Cc1cc(O)c(C(C)C)cc1NC(=O)c1ccc(Cl)cc1	-11	4
Cc1cc(C)cc(S(=O)(=O)N2CCC(CN3CCCCCC3)CC2)c1	0	4
CC1(C)CC(=O)C2=C(C1)N=C1c3ccccc3C(=O)C1C2c1cc(Br)ccc1O (configuration not stated)	-5	59*
SMILES	Pf apPOL block	mHTT-CaM PPI inh
CC[C@@H]1CC=C[C@H]2[C@H]1C(=O)N(Cc1ccccc1)[C@H]2c1ccoc1	-1	85*
CCN1C(=O)/C(=C\c2nc3ccccc3c(=O)n2-c2ccccc2C)c2ccccc21	-2	63*
CC(C)c1ccc(NC(=O)C2CC2c2ccccc2)cc1 (configuration not stated)	2	-5
CC(C)C(=O)OCCCN1C(=O)CCC12CCC(c1ccccc1)CC2 (configuration not stated)	-9	70*
O=C(Nc1ccccc1F)c1ccc2nc(-c3ccco3)c(-c3ccco3)nc2c1	3	-1
Cc1nc(C)c2c(n1)N(CCN1CCOCC1)C(=O)CC2	-3	-5
COc1ccc(C)cc1NC(N)=Nc1nc(C)cc(C)n1	1	-4
O=[N+]([O-])c1cc(C(F)(F)F)cc([N+](=O)[O-])c1N1CCCCC1	-2	24
COc1ccc(OC)c(C(O)CN2CCN(c3ccc(Cl)cc3)CC2)c1 (configuration not stated)	-6	-3
Oc1c(C=NCc2ccc(F)cc2)[nH]c2ccc(Br)c(Cl)c12	5	55*
CC(=O)N1c2ccc(S(=O)(=O)Nc3ccc(Br)cc3C)cc2CC1C (configuration not stated)	8	6
CCCNC(=O)c1cc2nc(-c3cccs3)cc(C(F)(F)F)n2n1	0	-1
COc1cc(-c2nc3ccccn3c2N=Cc2cn[nH]c2-c2ccc(F)cc2)ccc1O	-4	56*
CCCC1CCc2c(sc(NC(=O)c3ccncc3)c2C(N)=O)C1 (configuration not stated)	66*	-5
COc1ccc(-c2cc(-c3ccccc3)c(C#N)c(S(C)=O)n2)cc1 (configuration not stated)	-3	20
CCN1c2cc(C)ccc2-n2cccc2C12CCN(C(=O)NCc1ccc(F)cc1)CC2	2	93*
COc1cccc(NC(=O)N2CCc3c(nc4cc(-c5ccccc5Cl)[nH]n4c3=O)C2)c1	0	51*
COc1cc(OC)c(OC)cc1CN1CCc2nc(Nc3ccc(F)cc3)ncc2C1	-4	70*
CCCN1C(=O)/C(=C\c2nc3ccccc3c(=O)n2-c2ccc(OC)cc2)c2ccccc21	-34	3
CCCC(=O)Nc1ccc(NC(=O)c2ccccc2)c(Br)c1	3	-3
CC(C)c1ccc(S(=O)(=O)N=C2C=C(Br)C(=O)c3ccccc32)cc1	-3	40
C=CCSc1nnc2c(n1)OC(/C=C/c1ccco1)Nc1ccc(Br)cc1-2 (configuration not stated)	1	87*
Cc1cc(C)cc(C(=O)NC2CCc3[nH]c4ccc(Br)cc4c3C2)c1 (configuration not stated)	-7	18
O=C(NCCc1ccccc1)[C@@H]1CC=C[C@@H]2CCN(Cc3ccc(Cl)c(Cl)c3)C(=O)[C@@H]21	-9	100*
O=C(c1ccc(-c2ccccc2)cc1)N1CCN(C(=O)c2cccnc2)CC1	-8	9
SMILES	Pf apPOL block	mHTT-CaM PPI inh
COCCn1cc(NC(=O)N2c3ccccc3CC2C)c2ccccc21 (configuration not stated)	-5	12
O=C(Nc1nnc2ccccn12)c1ccccc1Br	-3	100*
O=C(N=c1sccn1Cc1ccc(C(=O)N2CCCC2)cc1)c1ccccc1F	58*	7
COc1ccc(CC(=O)Nc2ccc3c(c2)Cc2ccccc2-3)cc1OC	-2	-3
Cc1ccc(OCC(=O)Nc2cccc(-c3nc4ncccc4o3)c2)c(C)c1	-4	15
COc1cccc(C(=O)Oc2ccc3c(=O)c(-c4ccccc4OC)coc3c2)c1	-3	-6
Cc1nc2c(C(=O)NC3CCCCC3)cnn2c(C)c1Cc1ccc(Cl)cc1	-2	-6
CCC(=O)N1CCc2cn(CC)c3cccc(c23)C1	-3	28
CC(C)n1cc2cc(C(=O)N3CCN(Cc4cccc(F)c4)CC3)sc2c1	3	71*
O=C(COc1ccccc1)Nc1nnc(CSc2ccccc2)o1	-11	0
COc1ccc(/C=C2\C(=O)Nc3ccc(Cl)cc32)cc1OC	-11	74*
O=C1Nc2ccc(Br)cc2/C1=C/c1ccccc1	-6	48
Cc1sc2ccn(C)c(=O)c2c1C(=O)N1CCN(c2ccc(Cl)cc2)CC1	-6	70*
Cc1ccccc1C(=O)Nc1cccc(N=Cc2cc([N+](=O)[O-])cc([N+](=O)[O-])c2O)c1	-1	48
O=C(NCc1ccccn1)c1cn(-c2cccc(F)c2)nn1	-2	-4
Cc1ccc(NC(=O)Cc2nc(-c3ccccn3)n[nH]2)cc1F	-12	69*
CC(CCc1ccccc1)NC(=O)c1ccc(F)cc1 (configuration not stated)	-4	-7
CCN(CC)CC(O)Cn1c(C)c(C)c2ccccc21 (configuration not stated)	-2	5
NC(N)=Nc1nc(-c2ccccc2)c(-c2ccccc2)s1	0	100*
Cc1ccc(C(=O)N2CCN(C(=O)c3nnn4c3COC(c3ccccc3)C4)CC2)cc1F (configuration not stated)	-2	5
CC(=O)NCc1csc(C2CCCN(S(=O)(=O)Cc3cccc(Cl)c3)C2)n1 (configuration not stated)	-5	19
Cc1c(-c2ccccc2)c(=O)n(C)c2c1c(=O)n(-c1ccccc1)c(=O)n2-c1ccccc1	8	.
O=C(Nc1nc2n(n1)C(c1ccccc1)C=C(c1ccccc1)N2)c1ccccc1 (configuration not stated)	0	59*
Nc1ccc(C(=O)Nc2ccc(NC(=O)c3ccc(N)cc3)c(Cl)c2)cc1	-14	2
